High-throughput results as filed in PubChem BioAssay.
In the library only some 12% were active in any assay of this set; here they are far more common.
L3MBTL1 block: L3MBTL1 (human) inhibition; Potency, µM (series often up to 57.1 µM), inactives show top-dose activity, negative = inhibition, actives largely listed as inhibitors; Q9Y468; AlphaScreen L3MBTL1–H3K9me1 peptide binding; AID 485360; 230,000 tested, 0.66% active; further: on the % scale 0 is the no-effect control and ±100 the full control effect; nearly all actives have a fitted effect of over 60% in size
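Read-out is AlphaScreen signal from streptavidin donor and nickel chelate acceptor beads (10 ug/mL final each) bridging L3MBTL1 (50 nM) and biotinylated K9-monomethylated H3(1-15) peptide (75 nM), after 30 min compound exposure at room temperature.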
Sfp inh: Sfp phosphopantetheinyl transferase inhibition; Biochemical Sfp PPTase activity, qHTS; 310,000 tested, 3.5% active; Potency, µM, for the others: largest response in the series, negative = inhibition, most hits filed as inhibitors; AID 1490;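 further: the enzyme is Sfp with the accession as filed and its product quenches rhodamine fluorescence; 0% = enzyme reaction without inhibitor and -100% = no enzyme wells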
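Fluorescence-quenching assay: 15 nM Sfp-PPTase preincubated 15 min at room temperature with compound, then 5 uM rhodamine-CoA and 12.5 uM BHQ-2-labelled YbbR peptide added. Fluorescence (ex 525/em 598 nm) read at start and after 30 min; difference gives rate.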
BAZ2B block: BAZ2B (human) inhibition. 360,000 tested, 4.4% active. AlphaScreen BAZ2B-H3K14Ac peptide displacement. AID 504333. Potency, µM (top dose mostly 114 µM), for the others: at the top dose activity change, negative = inhibition, usual class: inhibitors. Q9UIF8; further: on the % scale 0 is the no-effect control and ±100 the full control effect; nearly all actives have a fitted effect of over 60% in size
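Complex of BAZ2B and biotin-H3K14Ac (50 nM apiece) forms over 30 min at RT, then faces library compounds up to 110 uM for another 30 min; AlphaScreen beads added, 20 min dark incubation, luminescence read.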
JMJD2A Tudor: blocks the human JMJD2A Tudor domain; O75164; AlphaScreen JMJD2A-Tudor / H3K4me3 peptide binding; Potency, µM (doses to about 114 µM), for the others: top-dose activity change, negative = inhibition, actives largely listed as inhibitors; 390,000 tested, 4.4% active; further: on the % scale 0 is the no-effect control and ±100 the full control effect; nearly all actives have a fitted effect of over 50% in size
G9a block: inhibitors of human histone lysine methyltransferase G9a. 350,000 tested, 8.8% active. Potency, µM (titrated, usually from 102 µM), for the others: at the top dose activity, negative = inhibition, most hits filed as inhibitors. G9a H3K9 monomethylation, AlphaScreen, 2 h. AID 504332. Q96KQ7; further: on the % scale 0 is the no-effect control and ±100 the full control effect; nearly all actives have a fitted effect of over 75% in size
Target sequence (Q96KQ7 913-1193 limits assumed): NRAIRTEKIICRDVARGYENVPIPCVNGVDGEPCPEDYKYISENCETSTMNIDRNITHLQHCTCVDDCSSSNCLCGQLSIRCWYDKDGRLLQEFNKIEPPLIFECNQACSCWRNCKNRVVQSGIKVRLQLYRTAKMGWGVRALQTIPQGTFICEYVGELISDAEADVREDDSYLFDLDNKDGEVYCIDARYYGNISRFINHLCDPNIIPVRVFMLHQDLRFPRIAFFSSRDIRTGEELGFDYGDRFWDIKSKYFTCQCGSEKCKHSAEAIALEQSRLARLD
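G9a (20 nM) preincubated 15 min RT with compounds, then 500 nM biotinylated H3K9 peptide and 20 uM SAM added; 2 h RT reaction. Monomethyl-H3K9 product detected by AlphaScreen with anti-H3K9me1 antibody, streptavidin donor and anti-rabbit IgG acceptor beads.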
HP1b chromo inh: blocks HP1-beta chromodomain binding to methylated histone tails. AlphaScreen HP1-beta / biotin-H3K9me3 peptide binding. Potency, µM (doses to about 114 µM), inactives show at the top dose activity change, negative = inhibition, actives largely listed as inhibitors. 390,000 tested, 0.56% active; further: nearly all actives have a fitted effect of over 70% in size
Target sequence (P83916 whole entry, looked up): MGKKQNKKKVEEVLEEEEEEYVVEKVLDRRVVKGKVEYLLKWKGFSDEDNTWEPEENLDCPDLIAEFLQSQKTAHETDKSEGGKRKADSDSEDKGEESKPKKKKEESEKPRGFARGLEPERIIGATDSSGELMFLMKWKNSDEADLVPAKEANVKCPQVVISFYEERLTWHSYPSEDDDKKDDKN
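Compound inhibition of the preformed complex between 50 nM HP1-beta and 50 nM biotinylated H3K9me3 peptide was read by AlphaScreen. Buffer was PBS pH 7.4 with 0.01% Tween-20. Incubations ran 30 min at room temperature, with 10 ug/mL donor/acceptor beads.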
Starred values were filed as active, the others as inactive; u = inconclusive; x = no result given; [ ] = dose if it differs, or a comment. The call rests on the fitted dose curve; in most records, active means well fitted curve in the direction sought with a large enough effect; inconclusive means small, poorly fitted or top-dose-only effect, or another doubt; inactive means no such curve, though single readings can be large; an effect the other way counts as inactive or inconclusive. Potency means the concentration at half of the fitted maximal effect.

SMILES	L3MBTL1 block	Sfp inh	BAZ2B block	JMJD2A Tudor	G9a block	HP1b chromo inh
O=C(CCl)N1N=C(c2cccs2)CC1c1ccco1 (configuration not stated)	-8%	0%	-16%	-25%	u	4%
CC(C)C[C@H](NC(=O)c1[nH]cnc1C(=O)N[C@@H](C)c1ccccc1)C(=O)OCc1ccccc1	x	29%	3%	-35%	19%[12.7 µM]	33%
O=[N+]([O-])c1ccccc1/C=C\C=N\N1CCN(c2ccccc2)CC1	u	11%	4µM*	10µM*	11µM*	u
Cc1[nH]n(-c2ccccc2)c(=O)c1N=Nc1cccc(S(=O)(=O)N2CCOCC2)c1	0%	2%	-2%	56µM*	-1%	u
COc1ccc(CCNC(=S)NC2CCN(Cc3ccccc3)CC2)cc1OC	-21%	16%	-35%	-26%	-11%	36%
CCc1ccccc1Nc1nc(N)nc(CSCC(=O)c2cc(C)n(C)c2C)n1	x	-19%	56µM*	u	u	-14%
COc1ccc(NC(=O)c2ccccc2F)cc1Cl	x	5%	56µM*	-9%	20%	32%
O=C1CC(c2cccc(F)c2)c2c(c3ccccc3[nH]c2=O)O1 (configuration not stated)	-5%	6.3µM*	7%	-1%	u	22%
O=C(O)C1Cc2ccccc2CN1S(=O)(=O)c1ccc2ccccc2c1 (configuration not stated)	x	u	50µM*	50µM*	7.9µM*	8%
Cc1ccc(NC(=O)Cn2cc(S(=O)(=O)c3ccccc3)c(=O)c3cc4c(cc32)OCO4)cc1	x	x	u	-13%	u	22%
Cn1cccc1C(=O)Nc1nc(-c2ccccn2)cs1	32µM*	-70%	18µM*	56µM*	x	u
O=C(Nc1ccccc1)C(Cc1ccccc1)N1Cc2ccccc2C1=O (configuration not stated)	x	x	2%	-3%	-23%[59 µM]	25%
CC(=O)OCC1OC(c2ccc(C(C)=O)cc2)C=CC1OC(C)=O (configuration not stated)	x	6%	x	x	x	x
Nc1nc2c(ncn2[C@@H]2O[C@H](COP(=O)(O)OP(=O)(O)O)[C@@H](O)[C@H]2O)c(=O)[nH]1	x	8%	x	x	50%[59 µM]	x
COCCNC(=O)c1cc(S(=O)(=O)N2CCOCC2)ccc1SCc1cccc(OC)c1OC	x	u	4%	-3%	28µM*	42%
CC1(C)C(=O)NCCN1C(=O)CC1C(=O)NCCN1Cc1cccc(C(F)(F)F)c1 (configuration not stated)	x	9%	-15%	-11%	45µM*	35%
O=C1C2CCCN2C(c2ccccc2)N1c1nccs1 (configuration not stated)	46%	50µM*	u	u	u	19%
COc1cc(-c2nc3cccc(C)n3c2Nc2ccc3c(c2)OCCO3)ccc1O	x	x	x	-34%	u	-6%
C=C(C)[C@H]1CC[C@]2(C(=O)O)CC[C@]3(C)[C@@H](CC[C@H]4[C@@]5(C)CC[C@@H](O)C(C)(C)[C@@H]5CC[C@@]43C)[C@H]12	x	24%	x	x	21%[21.5 µM]	x
CC1CCCN(S(=O)(=O)c2ccc(NC(=O)CN3CCN(C)CC3)cc2)C1 (configuration not stated)	12%	u	79µM*	u	u	7%
COc1cccc(C(=O)NCC(=O)OCC(=O)c2ccccc2)c1	2%	6%	1%	-19%	-10%[59 µM]	-1%
COc1ccc(C2C(C(C)=O)=C(O)C(=O)N2c2ccccn2)cc1 (configuration not stated)	x	0%	-5%	-19%	-14%	-9%
Cc1cc(C(=O)NC2CC(C)(C)Cc3c2cnn3-c2cccc(F)c2)n(C)n1 (configuration not stated)	x	0%	-15%	-6%	29%	30%
CCCCN(CCCN)c1ccc(Br)cn1	x	x	x	-21%	x	13%
O=C(COC(=O)c1cnccn1)Nc1ncc(Cl)cc1Cl	u	x	50µM*	u	28µM*	-15%
SMILES	L3MBTL1 block	Sfp inh	BAZ2B block	JMJD2A Tudor	G9a block	HP1b chromo inh
Cc1nc2nc(SCC(=O)O)nn2c(C)c1Cc1c(F)cccc1Cl	x	12%	2%	-12%	11µM*	46%
CN(C)c1ccc(NC(=O)c2ccc3nc[nH]c3c2)cc1	x	8%	45µM*	-34%	u	15%
Cc1ccc(S(=O)(=O)NCc2ccc3[nH]c(C)cc3c2)cc1	x	14%	x	-31%	50µM*	3%
Cc1cc(C)c(C)c(OCCCCn2cnc3ccccc3c2=O)c1	7%	1%	24%	5%	44%	43%
CCCN1CCOC(CC(=O)Nc2ccc([N+](=O)[O-])cc2)C1=O (configuration not stated)	x	3%	2%	-6%[11.4 µM]	20µM*	-3%
CCN(CC)c1ccc(NC(=O)CN2CCN(c3nc(C)cc(C)n3)CC2)cc1	u	7%	35µM*	-18%[11.4 µM]	u	u
CC1=C(C)C(=O)C(N2CCOCC2)=CC1=O	-7%	14%	u	-27%	45µM*	-3%
CCOc1ccc(-n2cc(C(=O)NC(C)C)c3cc(OC)c(OC)cc3c2=O)cc1	-1%	12%	0%	20µM*	-40%	-12%
CCCCN1C(=O)/C(=C/C=C2\Oc3ccccc3N2CC)SC1=S	-7%	-26%	u	-9%	17%[0.501 µM]	13%
CCC(=O)NC(c1ccco1)c1cc(Cl)c2ccccc2c1O (configuration not stated)	-6%	x	-33%	-25%	-1%[0.501 µM]	15%
Nc1ncnc(Oc2cccc3cccnc23)c1[N+](=O)[O-]	2%[11.4 µM]	-16%	45µM*	-1%	u	31%
CCNc1ncc2nc(-c3ccc(F)cc3)c(=O)n(C)c2n1	x	-1%	x	x	-11%[0.501 µM]	x
O=C(Cn1ncc2ccsc2c1=O)N1CCN(c2ccc(Cl)cc2)CC1	x	x	-25%	-20%	-28%[59 µM]	18%
CCn1c(CCC(=O)N(C)CC(=O)Nc2cccc(F)c2)nc2cc(S(=O)(=O)N(C)C)ccc21	3%	x	9%	-14%	u	21%
Fc1ccc(-c2oncc2-c2nnnn2-c2ccccc2)cc1F	-1%	8%	0%	-2%[57.1 µM]	8%[59 µM]	71%
